Common to all, as to assay: PBM; 200 nM protein, PBS
What all share (settings): dsDNA, one strand shown

Test [1] has as its target HESX1 (Homo sapiens, UniProt Q9UBX0 95-180).
Test [2] has as its target T1, SIX6 (Homo sapiens, UniProt O95475 114-200, T165G).
T1 sequence: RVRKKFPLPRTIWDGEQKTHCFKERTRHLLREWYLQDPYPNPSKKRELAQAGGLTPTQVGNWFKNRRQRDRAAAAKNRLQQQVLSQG

Test [3] concerns the target T2, SIX6 (Homo sapiens, UniProt O95475 114-200, T165A).
T2 sequence: T1 sequence with G52A

The target in test [4] is HOXA2 (Homo sapiens, UniProt O43364 129-215, R185T).
Test [5] deals with HOXB9 (Homo sapiens, UniProt P17482 171-250).
Test [6] concerns the target HOXB9 (Homo sapiens, UniProt P17482 171-250, R186Q).
Test [7] has as its target HOXA2 (Homo sapiens, UniProt O43364 129-215).
Test [8] deals with ALX1 (Homo sapiens, UniProt Q15699 118-204, L144V).
Test [9] addresses ALX3 (Homo sapiens, UniProt O95076 139-225, N203Q).
Test [10] deals with T3, NKX2-6 (Homo sapiens, UniProt A6NCS4 118-204).
T3 sequence: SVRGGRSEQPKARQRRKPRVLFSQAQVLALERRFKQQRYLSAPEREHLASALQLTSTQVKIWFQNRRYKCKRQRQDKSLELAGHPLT

Test [11] deals with HOXA2 (Homo sapiens, UniProt O43364 129-215, R185K).
Test [12] deals with ALX1 (Homo sapiens, UniProt Q15699 118-204, L144R).
Test [13] has as its target ALX3 (Homo sapiens, UniProt O95076 139-225).
For test [14], the target named is ALX3 (Homo sapiens, UniProt O95076 139-225, L168Q).
Test [15] addresses T4, NKX2-6 (Homo sapiens, UniProt A6NCS4 118-204, F151L).
T4 sequence: T3 sequence with F34L

Test [16] has as its target ALX3 (Homo sapiens, UniProt O95076 139-225, L168V).
The target of test [17] is HOXA2 (Homo sapiens, UniProt O43364 129-215, Y150S).
Test [18] has as its target ALX1 (Homo sapiens, UniProt Q15699 118-204).
Test [19] deals with ALX3 (Homo sapiens, UniProt O95076 139-225, N203S).
The target in test [20] is NKX3-2 (Homo sapiens, UniProt P78367 192-278, P234S).
The target of test [21] is NKX3-2 (Homo sapiens, UniProt P78367 192-278).
Test [22] deals with VAX1 (Homo sapiens, UniProt Q5SQQ9 86-172).
The target of test [23] is VAX1 (Homo sapiens, UniProt Q5SQQ9 86-172, T142I).
The target in test [24] is VAX1 (Homo sapiens, UniProt Q5SQQ9 86-172, K157R).

Residue numbers refer to the chain shown, from its start.

Chain of HOXA2 (Homo sapiens, UniProt O43364 129-215, R185T) (O43364 129-215 R185T): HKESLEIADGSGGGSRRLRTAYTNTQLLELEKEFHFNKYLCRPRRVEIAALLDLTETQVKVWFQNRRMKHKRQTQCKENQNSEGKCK
Chain of HOXA2 (Homo sapiens, UniProt O43364 129-215) (O43364 129-215): as the sequence (O43364 129-215 R185T) above, with T57R counted along it
Chain of HOXA2 (Homo sapiens, UniProt O43364 129-215, R185K) (O43364 129-215 R185K): as the sequence (O43364 129-215 R185T) above, with T57K counted along it
Chain of HOXA2 (Homo sapiens, UniProt O43364 129-215, Y150S) (O43364 129-215 Y150S): as the sequence (O43364 129-215 R185T) above, with Y22S, T57R counted along it
Chain of ALX1 (Homo sapiens, UniProt Q15699 118-204, L144R) (Q15699 118-204 L144R): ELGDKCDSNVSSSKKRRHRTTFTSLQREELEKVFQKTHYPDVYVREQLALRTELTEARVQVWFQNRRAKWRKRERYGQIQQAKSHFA
Chain of ALX1 (Homo sapiens, UniProt Q15699 118-204) (Q15699 118-204): as the sequence (Q15699 118-204 L144R) above, with R27L counted along it
Chain of VAX1 (Homo sapiens, UniProt Q5SQQ9 86-172, T142I) (Q5SQQ9 86-172 T142I): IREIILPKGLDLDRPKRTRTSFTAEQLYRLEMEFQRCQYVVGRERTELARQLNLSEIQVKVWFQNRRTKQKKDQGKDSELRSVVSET
Chain of ALX1 (Homo sapiens, UniProt Q15699 118-204, L144V) (Q15699 118-204 L144V): as the sequence (Q15699 118-204 L144R) above, with R27V counted along it
Chain of HESX1 (Q9UBX0 95-180): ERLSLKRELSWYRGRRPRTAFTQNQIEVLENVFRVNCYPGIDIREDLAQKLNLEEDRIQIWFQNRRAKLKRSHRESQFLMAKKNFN
Chain of ALX3 (Homo sapiens, UniProt O95076 139-225, N203Q) (O95076 139-225 N203Q): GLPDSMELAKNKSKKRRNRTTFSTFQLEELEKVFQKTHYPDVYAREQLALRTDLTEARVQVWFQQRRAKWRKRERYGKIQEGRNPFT
Chain of HOXB9 (Homo sapiens, UniProt P17482 171-250, R186Q) (P17482 171-250 R186Q): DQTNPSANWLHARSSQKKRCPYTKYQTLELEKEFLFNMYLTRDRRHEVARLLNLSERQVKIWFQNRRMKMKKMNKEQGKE
Chain of ALX3 (Homo sapiens, UniProt O95076 139-225, N203S) (O95076 139-225 N203S): as the sequence (O95076 139-225 N203Q) above, with Q65S counted along it
Chain of NKX3-2 (Homo sapiens, UniProt P78367 192-278) (P78367 192-278): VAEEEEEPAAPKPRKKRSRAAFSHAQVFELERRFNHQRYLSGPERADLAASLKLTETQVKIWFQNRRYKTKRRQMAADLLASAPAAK
Chain of HOXB9 (Homo sapiens, UniProt P17482 171-250) (P17482 171-250): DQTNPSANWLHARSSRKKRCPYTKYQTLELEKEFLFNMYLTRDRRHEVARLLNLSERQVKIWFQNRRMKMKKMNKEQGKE
Chain of ALX3 (Homo sapiens, UniProt O95076 139-225) (O95076 139-225): as the sequence (O95076 139-225 N203Q) above, with Q65N counted along it
Chain of ALX3 (Homo sapiens, UniProt O95076 139-225, L168V) (O95076 139-225 L168V): as the sequence (O95076 139-225 N203Q) above, with L30V, Q65N counted along it
Chain of VAX1 (Homo sapiens, UniProt Q5SQQ9 86-172) (Q5SQQ9 86-172): as the sequence (Q5SQQ9 86-172 T142I) above, with I57T counted along it
Chain of ALX3 (Homo sapiens, UniProt O95076 139-225, L168Q) (O95076 139-225 L168Q): as the sequence (O95076 139-225 N203Q) above, with L30Q, Q65N counted along it
Chain of NKX3-2 (Homo sapiens, UniProt P78367 192-278, P234S) (P78367 192-278 P234S): as the sequence (P78367 192-278) above, with P43S counted along it
Chain of VAX1 (Homo sapiens, UniProt Q5SQQ9 86-172, K157R) (Q5SQQ9 86-172 K157R): as the sequence (Q5SQQ9 86-172 T142I) above, with I57T, K72R counted along it

Consider GAATTCTA, for which the binding signal in test [1] was 6.97 upbm affinity estimate (log intensity, higher = more binding, comparable within an allelic series).

With ACACCACC, the binding signal in [2] was 10.3 upbm affinity estimate (log intensity, higher = more binding, comparable within an allelic series).

For the sequence ACGACACC, the binding signal in test [2] is 10.6 upbm affinity estimate (log intensity, higher = more binding, comparable within an allelic series); in [3] it was 10.6 upbm affinity estimate (log intensity, higher = more binding, comparable within an allelic series).

In the case of ATCAATAG, the binding signal in test [4] was 9.12 upbm affinity estimate (log intensity, higher = more binding, comparable within an allelic series); in test [5] it was 10.1 upbm affinity estimate (log intensity, higher = more binding, comparable within an allelic series); in test [6], 10.1 upbm affinity estimate (log intensity, higher = more binding, comparable within an allelic series); in test [7] it was 9.47 upbm affinity estimate (log intensity, higher = more binding, comparable within an allelic series).

With CCGGTTCC, the binding signal in test [4] was 6.98 upbm affinity estimate (log intensity, higher = more binding, comparable within an allelic series); in [8], 6.06 upbm affinity estimate (log intensity, higher = more binding, comparable within an allelic series); in [9], 7.77 upbm affinity estimate (log intensity, higher = more binding, comparable within an allelic series); in test [10] it was 9.05 upbm affinity estimate (log intensity, higher = more binding, comparable within an allelic series); in test [11] it was 10.1 upbm affinity estimate (log intensity, higher = more binding, comparable within an allelic series); in test [12], 6.02 upbm affinity estimate (log intensity, higher = more binding, comparable within an allelic series). The binding signal was 7.63 upbm affinity estimate (log intensity, higher = more binding, comparable within an allelic series) in test [13]; 7.69 upbm affinity estimate (log intensity, higher = more binding, comparable within an allelic series) in test [14]; 9.2 upbm affinity estimate (log intensity, higher = more binding, comparable within an allelic series) in [15]; 7.7 upbm affinity estimate (log intensity, higher = more binding, comparable within an allelic series) in test [16]; 10.4 upbm affinity estimate (log intensity, higher = more binding, comparable within an allelic series) in [17]; 6 upbm affinity estimate (log intensity, higher = more binding, comparable within an allelic series) in test [18]. In addition, the binding signal is 7.77 upbm affinity estimate (log intensity, higher = more binding, comparable within an allelic series) in test [19] and 6.81 upbm affinity estimate (log intensity, higher = more binding, comparable within an allelic series) in [7].

For GACACCCC, the binding signal in [2] is 10.6 upbm affinity estimate (log intensity, higher = more binding, comparable within an allelic series).

On to CGACACCC, for which the binding signal in test [2] is 10.5 upbm affinity estimate (log intensity, higher = more binding, comparable within an allelic series).

Consider GACCGCCC, for which the binding signal in test [4] is 7.33 upbm affinity estimate (log intensity, higher = more binding, comparable within an allelic series); in test [8], 6.66 upbm affinity estimate (log intensity, higher = more binding, comparable within an allelic series); in test [11], 10.1 upbm affinity estimate (log intensity, higher = more binding, comparable within an allelic series); in test [12], 6.49 upbm affinity estimate (log intensity, higher = more binding, comparable within an allelic series); in test [17], 10.4 upbm affinity estimate (log intensity, higher = more binding, comparable within an allelic series); in test [20] it was 10.5 upbm affinity estimate (log intensity, higher = more binding, comparable within an allelic series). Besides, the binding signal in test [18] is 6.57 upbm affinity estimate (log intensity, higher = more binding, comparable within an allelic series); in test [7], 7.29 upbm affinity estimate (log intensity, higher = more binding, comparable within an allelic series); in test [21], 10.5 upbm affinity estimate (log intensity, higher = more binding, comparable within an allelic series).

Regarding GGTGTAAC, the binding signal in test [2] was 10.4 upbm affinity estimate (log intensity, higher = more binding, comparable within an allelic series); in test [3] it was 10.4 upbm affinity estimate (log intensity, higher = more binding, comparable within an allelic series).

With AGACACCA, in test [2], the binding signal was 10.5 upbm affinity estimate (log intensity, higher = more binding, comparable within an allelic series).

As to CTACGCCC, the binding signal in [4] is 7.29 upbm affinity estimate (log intensity, higher = more binding, comparable within an allelic series); in test [11], 10.3 upbm affinity estimate (log intensity, higher = more binding, comparable within an allelic series); in [17], 10.5 upbm affinity estimate (log intensity, higher = more binding, comparable within an allelic series); in test [7], 7.38 upbm affinity estimate (log intensity, higher = more binding, comparable within an allelic series).

As for CCACCCCC, the binding signal is 7.29 upbm affinity estimate (log intensity, higher = more binding, comparable within an allelic series) in [4]; 10.2 upbm affinity estimate (log intensity, higher = more binding, comparable within an allelic series) in test [11]; 10.4 upbm affinity estimate (log intensity, higher = more binding, comparable within an allelic series) in test [17]; 6.98 upbm affinity estimate (log intensity, higher = more binding, comparable within an allelic series) in [7].

AACCTAAT: the binding signal in test [4] was 10.5 upbm affinity estimate (log intensity, higher = more binding, comparable within an allelic series); in test [11], 12.1 upbm affinity estimate (log intensity, higher = more binding, comparable within an allelic series); in test [17], 10.6 upbm affinity estimate (log intensity, higher = more binding, comparable within an allelic series); in test [7] it was 10.3 upbm affinity estimate (log intensity, higher = more binding, comparable within an allelic series).

With CATTATGG, the binding signal is 10.5 upbm affinity estimate (log intensity, higher = more binding, comparable within an allelic series) in [4]; 12.3 upbm affinity estimate (log intensity, higher = more binding, comparable within an allelic series) in [11]; 10.7 upbm affinity estimate (log intensity, higher = more binding, comparable within an allelic series) in test [17]; 10.9 upbm affinity estimate (log intensity, higher = more binding, comparable within an allelic series) in test [7].

With TCATTAGA, the binding signal is 12.1 upbm affinity estimate (log intensity, higher = more binding, comparable within an allelic series) in test [4]; 13 upbm affinity estimate (log intensity, higher = more binding, comparable within an allelic series) in test [11]; 12.8 upbm affinity estimate (log intensity, higher = more binding, comparable within an allelic series) in test [22]; 12.5 upbm affinity estimate (log intensity, higher = more binding, comparable within an allelic series) in test [23]; 10.6 upbm affinity estimate (log intensity, higher = more binding, comparable within an allelic series) in [17]; 12.1 upbm affinity estimate (log intensity, higher = more binding, comparable within an allelic series) in test [7]. Moreover, the binding signal in test [24] was 12.5 upbm affinity estimate (log intensity, higher = more binding, comparable within an allelic series).

On to GGATATTA, for which the binding signal in test [4] is 10.4 upbm affinity estimate (log intensity, higher = more binding, comparable within an allelic series); in test [11], 12 upbm affinity estimate (log intensity, higher = more binding, comparable within an allelic series); in test [17], 10.8 upbm affinity estimate (log intensity, higher = more binding, comparable within an allelic series); in test [7] it was 10.6 upbm affinity estimate (log intensity, higher = more binding, comparable within an allelic series).

With GTAATGAC, the binding signal in [4] was 12 upbm affinity estimate (log intensity, higher = more binding, comparable within an allelic series); in test [11], 13.1 upbm affinity estimate (log intensity, higher = more binding, comparable within an allelic series); in [23], 12.3 upbm affinity estimate (log intensity, higher = more binding, comparable within an allelic series); in [17], 10.8 upbm affinity estimate (log intensity, higher = more binding, comparable within an allelic series); in test [7], 12.1 upbm affinity estimate (log intensity, higher = more binding, comparable within an allelic series).

Take ACCTCGCC: the binding signal in [4] was 7.06 upbm affinity estimate (log intensity, higher = more binding, comparable within an allelic series); in [11] it was 10.2 upbm affinity estimate (log intensity, higher = more binding, comparable within an allelic series); in test [17] it was 10.4 upbm affinity estimate (log intensity, higher = more binding, comparable within an allelic series); in test [7], 6.93 upbm affinity estimate (log intensity, higher = more binding, comparable within an allelic series).

On to GGAGGCGA, for which the binding signal in [4] was 7.15 upbm affinity estimate (log intensity, higher = more binding, comparable within an allelic series); in test [11] it was 10.6 upbm affinity estimate (log intensity, higher = more binding, comparable within an allelic series); in test [17] it was 10.4 upbm affinity estimate (log intensity, higher = more binding, comparable within an allelic series); in [7], 7.38 upbm affinity estimate (log intensity, higher = more binding, comparable within an allelic series).

For the sequence CGATTACA, the binding signal is 10.3 upbm affinity estimate (log intensity, higher = more binding, comparable within an allelic series) in test [4]; 12 upbm affinity estimate (log intensity, higher = more binding, comparable within an allelic series) in [11]; 10.7 upbm affinity estimate (log intensity, higher = more binding, comparable within an allelic series) in test [17]; 9.9 upbm affinity estimate (log intensity, higher = more binding, comparable within an allelic series) in test [7].

In the case of CTGGGGCC, the binding signal in test [4] was 7.14 upbm affinity estimate (log intensity, higher = more binding, comparable within an allelic series); in test [11] it was 10.1 upbm affinity estimate (log intensity, higher = more binding, comparable within an allelic series); in [17], 10.3 upbm affinity estimate (log intensity, higher = more binding, comparable within an allelic series); in test [7] it was 7.16 upbm affinity estimate (log intensity, higher = more binding, comparable within an allelic series).

As to ACACTAAT, the binding signal in test [4] is 11.5 upbm affinity estimate (log intensity, higher = more binding, comparable within an allelic series); in test [11], 12.6 upbm affinity estimate (log intensity, higher = more binding, comparable within an allelic series); in test [17], 10.9 upbm affinity estimate (log intensity, higher = more binding, comparable within an allelic series); in test [7], 11.3 upbm affinity estimate (log intensity, higher = more binding, comparable within an allelic series).

In the case of CCCCCTCC, the binding signal was 6.95 upbm affinity estimate (log intensity, higher = more binding, comparable within an allelic series) in [4]; 9.98 upbm affinity estimate (log intensity, higher = more binding, comparable within an allelic series) in [11]; 10.1 upbm affinity estimate (log intensity, higher = more binding, comparable within an allelic series) in [17]; 6.89 upbm affinity estimate (log intensity, higher = more binding, comparable within an allelic series) in test [7].

The record behind these values is PMC11006913.
